Source: PubChem BioAssay (EPA / NIEHS)
Inconclusive results are not listed. The source made the active and inactive calls. How the source made its calls, unless noted: active means hit-call score of the fitted dose curve at least 0.9, where 1 is the maximum; inactive means score below 0.9.

Columns and labels:
[1] = target: Oxysterols receptor LXR-alpha (Homo sapiens) (UniProt Q13133); experiment: ATG_LXRa_TRANS: Attagene TRANS-FACTORIAL HepG2 Assay for human Liver X Receptor alpha (LXRa) (AID 2282980; active means hit-call score of the fitted dose curve at least 0.9, where 1 is the maximum); conditions: HepG2 Attagene TRANS reporter, LXRa transactivation
Outline: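 HepG2 cells transiently transfected with GAL4-UAS reporter units for chimeric NR-Gal4 proteins, exposed to chemicals for 24 h. Reporter mRNA quantified by RT-PCR and capillary electrophoresis; gain of signal fitted relative to DMSO.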

[2] = target: Oxysterols receptor LXR-beta (Homo sapiens) (UniProt P55055); experiment: ATG_LXRb_TRANS: Attagene TRANS-FACTORIAL HepG2 Assay for human Liver X Receptor beta (LXRb) (AID 2282981; active means hit-call score of the fitted dose curve at least 0.9, where 1 is the maximum); conditions: HepG2 Attagene TRANS GAL4-LXRb reporter, mRNA
Outline: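 Liver-derived HepG2 cells transfected with Gal4-responsive reporters were dosed for 24 h. Activation was scored as rise in reporter mRNA, by RT-PCR and capillary electrophoresis, above DMSO baseline.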

[3] = target: Hepatocyte nuclear factor 4-alpha (Homo sapiens) (UniProt P41235); experiment: ATG_HNF4a_TRANS: Attagene TRANS-FACTORIAL HepG2 Assay for human Hepatocyte Nuclear Factor 4 alpha (HNF4a) (AID 2282982; active means hit-call score of the fitted dose curve at least 0.9, where 1 is the maximum); conditions: HepG2 HNF4a transactivation reporter, mRNA readout
Outline: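 Using HepG2 liver cells transfected with GAL4-UAS reporter units, chemical-induced mRNA increases were assessed after 24 hours. Fluorescent RT-PCR fragments were separated by capillary electrophoresis and compared with DMSO negative controls.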

[4] = ATG_M_06_TRANS: Attagene TRANS-FACTORIAL HepG2 Assay for M06 Transcription Factor (Internal Marker) (AID 2282983; active means hit-call score of the fitted dose curve at least 0.9, where 1 is the maximum); conditions: HepG2 Attagene TRANS M06 internal marker reporter
Outline: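 mRNA levels of a reporter transcript, quantified as FAM fluorescence on capillary electrophoresis, served as readout. HepG2 cells expressing exogenous GAL4-chimera reporter constructs were exposed for 24 h. Gain of signal over DMSO was evaluated.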

[5] = target: Transcriptional activator Myb (Homo sapiens) (UniProt P10242); experiment: ATG_Myb_CIS: Attagene CIS-FACTORIAL HepG2 Assay for human Myeloblastosis (Myb) Proto-Oncogene Transcription Factor (AID 2282986); conditions: HepG2 Attagene CIS-FACTORIAL Myb reporter transcription; actives raise or lower the signal
Outline: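 HepG2 cells were transiently transfected with cis-regulated multiple reporter transcription units reflecting endogenous Myb activity, then exposed to compound for 24 hours. Reporter mRNA was measured by RT-PCR with capillary electrophoresis; bidirectional fitting versus DMSO baseline.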

[6] = target: Nuclear respiratory factor 1 (Homo sapiens) (UniProt Q16656); experiment: ATG_NRF1_CIS: Attagene CIS-FACTORIAL HepG2 Assay for human Nuclear Respiratory Factor 1 (NRF1) Orphan Gene (AID 2282987); conditions: HepG2 NRF1 cis-element reporter, Attagene multiplex; actives raise or lower the signal
Outline: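 HepG2 cells transiently transfected with multiple reporter transcription units under cis-regulatory promoter control, so endogenous transcription-factor activity is read. After 24 h compound exposure, reporter mRNA quantified by RT-PCR, fluorescent labelling, HpaI digestion and capillary electrophoresis; bidirectional fitting versus DMSO.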

[7] = ATG_NFI_CIS: Attagene CIS-FACTORIAL HepG2 Assay for human Nuclear Factor I (NFI) (AID 2282989); conditions: HepG2 cis-regulatory reporter, NFI response element transcription; actives raise or lower the signal
Outline: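 Read-out: reporter mRNA via RT-PCR plus capillary electrophoresis with fluorescence detection. Transiently transfected HepG2 (endogenous TF activity on cis promoters), 24 h compound exposure; gain or loss of signal fitted against DMSO.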

[8] = target: Myc proto-oncogene protein (Homo sapiens) (UniProt P01106); experiment: ATG_Myc_CIS: Attagene CIS-FACTORIAL HepG2 Assay for human Myelocytomatosis (Myc) Proto-Oncogene Transcription Factor (AID 2282990); conditions: HepG2, Attagene cis-reporter transcription factor activity; actives raise or lower the signal
Outline: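 DMSO-normalised, bidirectionally fitted reporter mRNA signal. HepG2 cells transfected with cis reporter constructs, treated 24 h; transcripts detected by RT-PCR, 6-FAM primer extension and CE.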

[9] = ATG_NF_kB_CIS: Attagene CIS-FACTORIAL HepG2 Assay for human Nuclear Factor Kappa B (NF-kB) (AID 2282991); conditions: HepG2 Attagene cis-factorial NF-kB reporter mRNA; actives raise or lower the signal
Outline: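 HepG2 cells transiently transfected with multiplexed cis-element reporter units measuring endogenous transcription factor activity; reporter mRNA read 24 h after dosing by RT-PCR, fluorescent labelling, HpaI digestion and capillary electrophoresis. Bidirectional fit against DMSO baseline.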

[10] = ATG_Oct_MLP_CIS: Attagene CIS-FACTORIAL HepG2 Assay for human Octamer-Binding Transcription Factor (Oct) (AID 2282993); conditions: HepG2 Attagene cis-factorial Oct reporter, mRNA; actives raise or lower the signal
Outline: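 Read-out: reporter mRNA via RT-PCR plus capillary electrophoresis of 6-FAM-labelled fragments. Transiently transfected HepG2, 24 h exposure, endogenous TF activity on cis elements. Gain or loss of signal fitted relative to DMSO.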

[11] = target: Cellular tumor antigen p53 (Homo sapiens) (UniProt P04637); experiment: ATG_p53_CIS: Attagene CIS-FACTORIAL HepG2 Assay for human p53 Transcription Factor (AID 2282994); conditions: HepG2 p53 cis-element reporter, Attagene mRNA; actives raise or lower the signal
Outline: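 Endogenous p53 activity read in transiently transfected HepG2 from a cis-element-driven reporter transcript after 24 h exposure. RNA reverse-transcribed, PCR-amplified, fluorescently labelled and sized by capillary electrophoresis; gain or loss fitted against DMSO baseline.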

[12] = BSK_3C_TissueFactor: BioMAP Diversity Plus: 3C Assay for Tissue Factor Biomarker Activity (AID 2282997); conditions: BioMAP 3C HUVEC, tissue factor biomarker readout; actives raise or lower the signal
Outline: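 Tissue Factor measured by ELISA, 24 h after treatment of primary HUVEC in the BioMAP 3C setting.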

[13] = BSK_3C_uPAR: BioMAP Diversity Plus: 3C Assay for Urokinase-type plasminogen activator receptor (uPAR) Biomarker Activity (AID 2282998); conditions: BioMAP 3C HUVEC, uPAR biomarker ELISA; actives raise or lower the signal
Outline: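 HUVEC primary cells; 24 h post-dose; uPAR by ELISA; gain or loss of signal fitted bidirectionally vs DMSO baseline.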

[14] = BSK_3C_VCAM1: BioMAP Diversity Plus: 3C Assay for Vascular cell adhesion molecule 1 (VCAM1) Biomarker Activity (AID 2282999); conditions: BioMAP 3C HUVEC, VCAM1 ELISA, cytokine-stimulated; actives raise or lower the signal
Outline: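 Vascular primary endothelium (human umbilical vein) was exposed to chemicals and assayed 24 h later. VCAM-1 levels came from ELISA, with DMSO serving as baseline for bidirectional fitting.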

[15] = BSK_4H_Eotaxin3: BioMAP Diversity Plus: 4H Assay for Eotaxin 3 Biomarker Activity (AID 2283000); conditions: primary human endothelial cells (HUVEC); actives raise or lower the signal;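 further: CCL26 protein level quantified by ELISA in parallel with SRB cytotoxicity check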
Outline: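 Eotaxin-3 (CCL26) levels were measured by ELISA in HUVEC primary cultures 24 h post-dosing. Gain or loss of signal was fitted in both directions, with DMSO serving as baseline and negative control.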

[16] = ATG_M_32_TRANS: Attagene TRANS-FACTORIAL HepG2 Assay for M32 Transcription Factor (Internal Marker) (AID 2282984; active means hit-call score of the fitted dose curve at least 0.9, where 1 is the maximum;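 further: transcript level of a background control reporter unit measured by RT-PCR and capillary electrophoresis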); conditions: HepG2 Attagene TRANS M32 internal marker reporter
Outline: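 Fluorescence-detected mRNA induction, HepG2 liver cells, 24 h after dosing. Multiple GAL4-UAS reporter units introduced by transient transfection; background-control endpoint analysed for gain of signal against DMSO.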

[17] = ATG_NRF2_ARE_CIS: Attagene CIS-FACTORIAL HepG2 Assay for human Nuclear Factor Erythroid 2 Related Factor 2 (NFR2) response to Antioxidant Response Elements (ARE) (AID 2282992); conditions: HepG2 Attagene ARE/NRF2 reporter, transcription factor activity; actives raise or lower the signal
Outline: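 Endogenous transcription factor activity read out as reporter transcript levels (RT-PCR plus capillary electrophoresis, fluorescence) in transiently transfected HepG2 cells. Measured at 24 h after dosing; gain or loss of signal fitted versus DMSO.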

Nuclear respiratory factor 1 (Homo sapiens), sequence (Q16656 whole entry, looked up): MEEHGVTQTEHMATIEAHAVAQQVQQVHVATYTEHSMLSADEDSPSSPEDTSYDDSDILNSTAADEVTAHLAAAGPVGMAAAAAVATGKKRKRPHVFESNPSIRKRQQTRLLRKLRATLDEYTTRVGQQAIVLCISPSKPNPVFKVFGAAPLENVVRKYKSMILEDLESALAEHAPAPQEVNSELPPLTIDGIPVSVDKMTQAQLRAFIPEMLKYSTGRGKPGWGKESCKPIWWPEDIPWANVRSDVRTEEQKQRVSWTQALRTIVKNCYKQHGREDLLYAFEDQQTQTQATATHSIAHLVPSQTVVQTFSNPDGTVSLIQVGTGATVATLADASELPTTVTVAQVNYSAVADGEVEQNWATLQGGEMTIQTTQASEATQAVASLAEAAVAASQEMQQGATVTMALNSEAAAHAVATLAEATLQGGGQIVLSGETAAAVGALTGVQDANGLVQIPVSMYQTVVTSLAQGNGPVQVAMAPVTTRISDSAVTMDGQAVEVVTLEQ
Oxysterols receptor LXR-beta (Homo sapiens), sequence (P55055 whole entry, looked up, the tested form may be a part): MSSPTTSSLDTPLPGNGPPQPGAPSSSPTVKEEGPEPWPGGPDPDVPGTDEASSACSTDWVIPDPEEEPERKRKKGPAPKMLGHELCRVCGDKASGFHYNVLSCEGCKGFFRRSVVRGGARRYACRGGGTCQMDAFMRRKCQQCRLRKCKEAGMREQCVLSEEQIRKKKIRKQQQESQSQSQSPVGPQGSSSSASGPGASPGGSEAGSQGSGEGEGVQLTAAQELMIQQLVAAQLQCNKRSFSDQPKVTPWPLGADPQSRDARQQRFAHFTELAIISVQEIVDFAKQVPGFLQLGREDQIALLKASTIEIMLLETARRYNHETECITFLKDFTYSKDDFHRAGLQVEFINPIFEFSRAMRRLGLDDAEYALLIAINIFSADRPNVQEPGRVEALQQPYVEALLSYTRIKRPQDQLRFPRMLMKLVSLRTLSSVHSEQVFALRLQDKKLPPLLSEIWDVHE
Cellular tumor antigen p53 (Homo sapiens), sequence (P04637 whole entry, looked up): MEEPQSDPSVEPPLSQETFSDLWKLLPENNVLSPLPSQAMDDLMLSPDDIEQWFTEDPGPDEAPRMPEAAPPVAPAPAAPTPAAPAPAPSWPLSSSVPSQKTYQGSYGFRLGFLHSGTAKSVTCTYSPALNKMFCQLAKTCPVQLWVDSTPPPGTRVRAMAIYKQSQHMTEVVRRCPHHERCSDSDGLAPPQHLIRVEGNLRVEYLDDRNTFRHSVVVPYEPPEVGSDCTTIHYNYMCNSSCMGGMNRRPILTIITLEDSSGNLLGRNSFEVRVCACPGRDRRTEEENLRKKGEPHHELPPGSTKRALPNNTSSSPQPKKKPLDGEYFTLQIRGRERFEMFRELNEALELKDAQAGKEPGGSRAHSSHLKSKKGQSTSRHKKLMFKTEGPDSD
Transcriptional activator Myb (Homo sapiens), sequence (P10242 whole entry, looked up): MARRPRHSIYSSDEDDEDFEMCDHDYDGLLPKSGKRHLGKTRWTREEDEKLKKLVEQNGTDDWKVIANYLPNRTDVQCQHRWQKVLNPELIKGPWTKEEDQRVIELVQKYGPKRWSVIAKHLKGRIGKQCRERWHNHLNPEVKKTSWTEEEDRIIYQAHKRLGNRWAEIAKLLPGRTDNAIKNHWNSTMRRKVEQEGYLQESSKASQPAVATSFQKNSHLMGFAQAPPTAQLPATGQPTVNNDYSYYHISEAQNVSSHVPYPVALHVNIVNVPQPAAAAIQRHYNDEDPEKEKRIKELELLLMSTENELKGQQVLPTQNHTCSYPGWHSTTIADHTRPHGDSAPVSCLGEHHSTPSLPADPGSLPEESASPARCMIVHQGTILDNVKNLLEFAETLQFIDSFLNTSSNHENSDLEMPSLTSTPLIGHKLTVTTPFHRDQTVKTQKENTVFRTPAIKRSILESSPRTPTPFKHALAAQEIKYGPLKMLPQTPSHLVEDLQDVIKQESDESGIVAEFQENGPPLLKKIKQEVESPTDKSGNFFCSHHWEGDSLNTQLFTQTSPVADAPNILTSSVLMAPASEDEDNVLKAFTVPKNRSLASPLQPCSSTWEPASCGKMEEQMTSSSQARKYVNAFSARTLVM
Oxysterols receptor LXR-alpha (Homo sapiens), sequence (Q13133 whole entry, looked up, the tested form may be a part): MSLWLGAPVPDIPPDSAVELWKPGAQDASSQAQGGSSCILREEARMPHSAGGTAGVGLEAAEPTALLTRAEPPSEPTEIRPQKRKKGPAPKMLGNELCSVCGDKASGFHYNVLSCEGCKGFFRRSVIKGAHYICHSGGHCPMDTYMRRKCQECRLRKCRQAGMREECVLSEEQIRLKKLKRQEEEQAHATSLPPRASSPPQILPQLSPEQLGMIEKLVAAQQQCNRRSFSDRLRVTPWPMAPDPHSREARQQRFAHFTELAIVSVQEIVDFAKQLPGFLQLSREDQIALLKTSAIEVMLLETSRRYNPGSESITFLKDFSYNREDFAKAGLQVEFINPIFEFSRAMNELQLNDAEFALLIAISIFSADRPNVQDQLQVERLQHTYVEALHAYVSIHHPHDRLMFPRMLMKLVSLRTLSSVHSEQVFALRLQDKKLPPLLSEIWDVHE
Myc proto-oncogene protein (Homo sapiens), sequence (P01106 whole entry, looked up): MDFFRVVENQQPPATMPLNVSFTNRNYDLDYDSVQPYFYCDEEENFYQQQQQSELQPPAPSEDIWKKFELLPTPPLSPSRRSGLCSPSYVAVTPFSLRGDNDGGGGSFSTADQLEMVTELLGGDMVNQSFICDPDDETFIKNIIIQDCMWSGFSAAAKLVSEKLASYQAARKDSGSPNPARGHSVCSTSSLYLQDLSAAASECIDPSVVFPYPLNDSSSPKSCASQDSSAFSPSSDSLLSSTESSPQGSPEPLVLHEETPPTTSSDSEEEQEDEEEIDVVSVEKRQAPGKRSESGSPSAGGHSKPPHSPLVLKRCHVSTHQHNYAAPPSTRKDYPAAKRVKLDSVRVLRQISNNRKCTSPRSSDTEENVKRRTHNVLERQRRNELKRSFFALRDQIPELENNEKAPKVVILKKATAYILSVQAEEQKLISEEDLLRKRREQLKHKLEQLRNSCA
Hepatocyte nuclear factor 4-alpha (Homo sapiens), sequence (P41235 whole entry, looked up, the tested form may be a part): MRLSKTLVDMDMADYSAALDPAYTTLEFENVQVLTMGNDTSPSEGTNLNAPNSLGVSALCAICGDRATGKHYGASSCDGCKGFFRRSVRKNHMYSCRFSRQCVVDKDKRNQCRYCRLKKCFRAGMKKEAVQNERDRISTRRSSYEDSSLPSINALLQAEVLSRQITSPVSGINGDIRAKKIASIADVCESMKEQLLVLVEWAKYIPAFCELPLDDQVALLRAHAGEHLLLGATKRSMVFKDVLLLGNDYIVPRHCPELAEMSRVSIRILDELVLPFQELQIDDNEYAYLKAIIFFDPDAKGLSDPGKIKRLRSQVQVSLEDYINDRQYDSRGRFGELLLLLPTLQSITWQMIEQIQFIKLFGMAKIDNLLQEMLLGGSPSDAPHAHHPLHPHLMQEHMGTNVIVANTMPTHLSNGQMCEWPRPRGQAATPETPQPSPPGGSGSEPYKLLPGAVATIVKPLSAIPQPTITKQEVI

SMILES | outcome [1] | outcome [2] | outcome [3] | outcome [4] | outcome [5] | outcome [6] | outcome [7] | outcome [8] | outcome [9] | AC50 [10] | outcome [11] | outcome [12] | outcome [13] | outcome [14] | outcome [15] | AC50 [1] | outcome [16] | outcome [10] | outcome [17]
CC(C)(C)[C@@H](O)[C@@H](Cc1ccc(Cl)cc1)n1cncn1 | inactive | inactive | inactive | inactive | inactive | inactive | inactive | inactive | inactive | 7.98 µM (active) | inactive | inactive | inactive | inactive | inactive |  |  |  | 
c1ccc2[nH]c(-c3cscn3)nc2c1 |  | inactive | inactive | inactive | inactive | inactive | inactive | inactive | inactive |  |  | inactive | inactive | inactive | inactive | 27.2 µM (active) | inactive | inactive | 
COC(=O)c1ccc(CNS(C)(=O)=O)cc1S(=O)(=O)NC(=O)Nc1nc(OC)cc(OC)n1 | inactive | inactive | inactive | inactive | inactive | inactive | inactive | inactive | inactive |  | inactive | inactive | inactive | inactive | inactive |  |  | inactive | inactive
COCCO | inactive | inactive | inactive | inactive | inactive | inactive | inactive | inactive |  |  | inactive | inactive | inactive | inactive | inactive |  | inactive | inactive | 
